High-throughput results as filed in PubChem BioAssay.
This is a sample that favours compounds with a hit; in the whole collection about 7.3% have one here.
SMN2 splice up: increases expression of the SMN2 splice variant. HEK293 SMN2-luciferase splicing reporter, luminescence, 30-36 h. Potency, µM (highest dose often 46.1 µM), hits mostly activators. actives 2.8% (n = 210,000). AID 1458; note: nearly all actives have a fitted effect of over 55% in size
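qHTS luciferase splicing reporter: luminescence rises when SMN2 exon 7 is included in transfected HEK293 cells. Compound exposure lasted 30-36 h at 37C, with 4.5 mM final sodium butyrate as control, followed by a ONE-Glo read.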
ELG1 genotoxic: inducers of genotoxicity in HEK293T ELG1-luciferase cells; Potency, µM (series often up to 46 µM), actives largely listed as activators; actives 1.3% (n = 330,000); HEK293T ELG1-luciferase reporter, luminescence, 16 h; note: nearly all actives have a fitted effect of over 60% in size
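HEK293T cells expressing luciferase-tagged ELG1 were exposed to compound or DMSO vehicle for 16 hr at 37 °C and 5% CO2. Luciferase activity was then measured with ONE-Glo after 30 min at room temperature.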
Rab9 prom act: activates the Rab9 promoter; Huh7 Rab9 promoter-luciferase reporter, luminescence, 24 h; Potency, µM (highest dose often 9.22 µM), usual class: activators; actives 2.8% (n = 320,000); AID 485297; note: nearly all actives have a fitted effect of over 60% in size
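Using Huh7 cells stably transfected with Rab9 promoter–luciferase, compounds were incubated 24 h at 37 °C, 5% CO2; luciferase luminescence was read 10 min after reagent addition.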
uPA generation: inhibitors of cell surface uPA generation. cell surface uPA generation assay, qHTS. Potency, µM (series often up to 38.3 µM), most hits filed as inhibitors. actives 0.31% (n = 330,000). AID 540303; active = well fitted inhibition curve with a large enough effect; inconclusive = small, poorly fitted or top-dose-only effect; inactive = no such curve, though single readings can be large or run the other way; tested in mouse RAW 264.7 cells; note: nearly all actives have a fitted effect of over 55% in size
FLuc counter: counter-screen for miR-21 project: firefly luciferase inhibitors or activators; actives 6.9% (n = 360,000); Potency, µM (doses to about 57.5 µM), usual class: inhibitors; P08659; purified FLuc, Km substrates, luminescence inhibition; AID 588342; note: nearly all actives have a fitted effect of over 55% in size
Target sequence (P08659 whole entry, looked up): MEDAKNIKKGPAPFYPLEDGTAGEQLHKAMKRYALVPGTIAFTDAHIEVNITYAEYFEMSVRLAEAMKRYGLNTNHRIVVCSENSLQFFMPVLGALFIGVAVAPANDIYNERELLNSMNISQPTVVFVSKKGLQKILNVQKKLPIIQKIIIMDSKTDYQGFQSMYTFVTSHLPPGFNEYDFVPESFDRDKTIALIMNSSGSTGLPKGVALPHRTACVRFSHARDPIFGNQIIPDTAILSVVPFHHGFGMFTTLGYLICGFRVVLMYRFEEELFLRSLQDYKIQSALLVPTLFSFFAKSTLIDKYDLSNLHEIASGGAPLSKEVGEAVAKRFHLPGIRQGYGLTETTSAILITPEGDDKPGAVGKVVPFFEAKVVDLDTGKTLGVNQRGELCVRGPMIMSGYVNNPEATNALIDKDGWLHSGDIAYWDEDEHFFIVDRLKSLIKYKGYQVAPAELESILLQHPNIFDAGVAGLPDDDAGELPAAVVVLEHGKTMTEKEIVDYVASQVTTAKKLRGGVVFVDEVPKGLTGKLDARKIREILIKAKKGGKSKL
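Biochemical qHTS of compounds, final roughly 60 µM downward over six points, against 10 nM purified firefly luciferase using Km concentrations of substrates (10 uM D-luciferin, 10 uM ATP) in Tris acetate pH 7.5 buffer; luminescence output.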
NPC1 prom act: activators of NPC1 promoter; Huh7 NPC1 promoter luciferase reporter, 24 h; Potency, µM (titrated, usually from 9.22 µM), hits mostly activators; actives 2.4% (n = 320,000); AID 485313; note: nearly all actives have a fitted effect of over 60% in size
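NPC1 promoter–luciferase Huh7 cells; 24 h compound; luminescence.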
A number is an active result; - = inactive; ? = inconclusive; . = not tested or not shown; [ ] = remark or other dose. Unless noted, calls come from the whole dose curve; as a rule, active = well fitted curve in the direction sought with a large enough effect; inconclusive = small, poorly fitted or top-dose-only effect, or another doubt; inactive = no such curve, though single readings can be large; an effect the other way counts as inactive or inconclusive.

SMILES	SMN2 splice up	ELG1 genotoxic	Rab9 prom act	uPA generation	FLuc counter	NPC1 prom act
CCCCOc1ccc(/C=C2/Sc3ccccc3C2=O)cc1	16µM	-	-	-	3.4µM	-
O=S(=O)(C[C@H](O)C(Cl)(Cl)Cl)NNc1ccccc1	-[9.22 µM]	.	.	.	.	.
COc1ccc(-c2nc(-c3ccncc3)no2)cc1OC	?	16µM	-	-	9.5µM	?
Cc1ccc(S(N)(=O)=O)cc1NC(=O)/C=C/c1ccc2c(c1)OCO2	-	-	-	-	24µM	-
O=[N+]([O-])c1ccc(S(=O)Cc2ccccc2)c([N+](=O)[O-])c1 (centres undefined)	.	.	.	-	.	.
Cn1cc(C(=O)N2CCN(c3cccc(Cl)c3)CC2)c(=O)c2cc(S(=O)(=O)N3CCCC3)ccc21	-	.	.	.	-	.
CCc1ccc(Nc2nnc(SCC(=O)Nc3sccc3C(N)=O)s2)cc1	?	-	-	-	2.1µM	-
Cc1ccc(CNC(=O)c2cc3c(=O)n4cccc(C)c4nc3s2)cc1	-	.	.	.	-	.
O=C1NC(=O)/C(=C/c2ccc(N3CCOCC3)o2)N1	.	-	-	-	-	-
COc1ccc(/C=N/NC(=O)c2ccc3nc[nH]c3c2)c(OC)c1OC	.	-	-	-	-	-
Cc1sc2ncn(CC(=O)N3CCN(c4ccccc4)CC3)c(=O)c2c1S(=O)(=O)N1CCN(c2ncccn2)CC1	-	.	.	.	-	.
CCOC(=O)c1cnn2c(C)cc(-c3ccc(F)cc3)nc12	11µM	?	3.5µM	-	12µM	2.8µM
CC(=O)Nc1cccc(NC(=O)Nc2ccc(C)c(Cl)c2)c1	?	-	-	.	2.1µM	-
COC(=O)C(Cc1c[nH]c2ccccc12)NC(=O)c1ccccc1Br (centres undefined)	.	-	-	?	4.3µM	-
COC(=O)c1cccc(C(=O)Nc2cnc3ccccc3c2)n1	-	-	?	-	23.9µM	3.98µM
Cc1cc(=O)n2[nH]c(NCc3ccc(F)cc3)nc2n1	-	.	.	.	-	.
Cc1cccc2nc(CSc3ncccc3C(=O)O)cn12	-	-	-	-	27µM	-
Fc1ccccc1NC(=S)NCCc1ccccc1	-	-	?	-	?	?
O=C(O)c1ccc(-c2ccc(-c3ccccc3)cc2)s1	.	?	0.001µM	.	0.076µM	4e-05µM
Cc1cccc(N2CC(c3nc4ccc(C)cc4[nH]3)CC2=O)c1 (centres undefined)	-	.	.	.	-	.
COc1ccc(N=N/C(=C\O)C(=O)c2ccco2)cc1	-	-	-	-	23.9µM	-
COc1ccc(C(=O)NNC(=S)NC(=O)c2cccnc2)cc1	.	-	-	-	-	-
Nc1ccc(/C=C/c2ccc3ncccc3c2)cc1	.	?	0.28µM	?	0.3µM	0.45µM
O=C(c1cn(-c2ccccc2)nc1-c1ccccc1)N1CCOCC1	-	-	-	-	?	-
Cc1ccc(Nc2nc(CSc3n[nH]c(N)n3)cs2)cc1	.	?	2.2µM	?	1.3µM	1.1µM
SMILES	SMN2 splice up	ELG1 genotoxic	Rab9 prom act	uPA generation	FLuc counter	NPC1 prom act
O=C(NCC1OCCc2ccccc21)c1cc(COc2ccc(F)cc2Cl)on1 (centres undefined)	.	-	-	-	-	-
Cc1cc(NC(=O)COC(=O)c2ccccc2S(=O)(=O)N(C)c2ccccc2)no1	6.3µM	-	-	-	-	-
O=C(NC1CCCCC1)c1cc(-c2ccc(F)cc2)on1	.	-	3.2µM	-	-	1.4µM
Cc1ccc2oc(C(=O)NC3CCS(=O)(=O)C3)cc(=O)c2c1 (centres undefined)	.	-	-	-	-	-
Cc1ccc2nc(N/N=C\c3cccc(C)n3)cc(C)c2c1	-[9.22 µM]	.	.	.	.	.
CCCCNC(=O)CCCn1c(=O)c2ccccc2n(Cc2cccc(Cl)c2)c1=O	-	.	.	.	-	.
O=C(Cc1csc(N2CCOCC2)n1)N/N=C/c1ccc(Cl)cc1Cl	-	-	-	-	?	-
Cc1ccc(NC(=O)c2nnn(-c3ccc4c(c3)OCCO4)c2N)cc1	.	?	5.6µM	-	11µM	2.2µM
COc1ccc2cc(CNc3ccc(C)cc3)c(=O)n(CC(=O)Nc3cccc(Cl)c3C)c2c1	.	.	.	.	-	.
CC(C)c1ccc(-c2noc(SCC(=O)N3CCCCC3C)n2)cc1 (centres undefined)	.	.	.	.	3.01µM	.
O=C(O)C1CCN(S(=O)(=O)c2ccc(N3CCCC3C(=O)O)c([N+](=O)[O-])c2)CC1 (centres undefined)	.	-	-	-	-	-
Cc1ccc2c(Cl)c(C(=O)Nc3ccc4c(c3)OCO4)sc2c1	?	-	2µM	-	-	?
COc1ccc(S(=O)(=O)N2CCCc3ccccc32)cc1OC	.	?	-	-	19µM	-
O=C(CSc1nnc(NC(=O)c2ccccc2)s1)NCc1ccco1	.	?	3.2µM	-	4.8µM	2.8µM
O=C(COC(=O)c1ccco1)NCc1ccccc1Cl	-	-	-	-	27µM	-
O=C(Nc1nc2ccccc2[nH]1)c1ccc(F)c(S(=O)(=O)N2CCOCC2)c1	?	-	?	-	16.9µM	?
CCN(CC)C(=O)CCCSc1nnc(Nc2ccccc2F)s1	.	-	1.8µM	-	17µM	?
Cc1ccc(-c2nnc(NC3CCCC3)s2)cc1	.	?	0.501µM	-	3.01µM	0.631µM
COC(=O)c1cc(OC)c(OC)cc1NC(=O)c1cccc(OC)c1OC	-	-	-	-	-	-
CC1(C)CC(=O)C(N=Nc2ccc(Cl)cc2)=C(O)C1	14µM	?	-	-	4.8µM	-
COc1cc(/C=N/Nc2ccccc2)ccc1O	.	?	-	-	15µM	-
COc1ccc(C2=NN(S(=O)(=O)c3ccccc3)C(c3ccccc3)C2)cc1 (centres undefined)	.	-	-	-	-	-
O=C1OCC2OC(O)C(O)C(O)C2OC(=O)c2cc(O)c(O)c(O)c2-c2c(O)c(O)c3oc(=O)c4c(c(O)c(O)c5oc(=O)c2c3c54)-c2c1cc(O)c(O)c2O (centres undefined)	.	-	-	.	27µM	-
COc1cc(C2C(N3C(=O)c4ccccc4C3=O)C(=O)N2c2cccc(C)c2)cc(OC)c1OC (centres undefined)	-[1.84 µM]	?	-	.	-	-
COc1ccccc1-c1nn(CCC(=O)Nc2ccccc2)c2nc(C)cc(C)c12	-	.	.	.	-	.
SMILES	SMN2 splice up	ELG1 genotoxic	Rab9 prom act	uPA generation	FLuc counter	NPC1 prom act
Nc1ccc(Oc2cc(N)cc(Oc3ccccc3)c2)cc1	.	?	?	-	6µM	2µM
Cc1cccc(/C=C/C(=O)c2ccc([N+](=O)[O-])o2)c1	.	-	-	7.08µM	-	-
COc1ccc(OC)c(NC(=O)c2cccc(NC(=O)c3ccccc3)c2)c1	.	-	-	-	16.9µM	-
Clc1ccccc1-c1nnc(-c2ccccc2CNc2ccc(Br)cc2)o1	-	.	.	.	-	.
COc1ccc(CCNC(c2ccc(F)cc2)c2nnc(-c3ccccc3Cl)o2)cc1OC (centres undefined)	-	.	.	.	-	.
O=C(COc1ccccc1)Nc1ccc(Cl)cn1	.	?	?	-	19µM	-
